Screening data: PubChem, The Scripps Research Institute Molecular Screening Center
PME-1 inh: PME-1 (human) inhibition. Q9Y570. recombinant PME-1, FP-Rh probe fluorescence polarization. inhibition, % at 5.9 µM. 0.53% of 320,000 active. AID 2130;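 active means inhibition above the campaign mean of all compounds plus 3 SD, cut at about 26% in these data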;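 further: competitive labeling of PME-1 active site by serine hydrolase directed probe; inhibitors block probe labeling so polarization falls and inhibition rises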
Target sequence (Q9Y570 whole entry, looked up): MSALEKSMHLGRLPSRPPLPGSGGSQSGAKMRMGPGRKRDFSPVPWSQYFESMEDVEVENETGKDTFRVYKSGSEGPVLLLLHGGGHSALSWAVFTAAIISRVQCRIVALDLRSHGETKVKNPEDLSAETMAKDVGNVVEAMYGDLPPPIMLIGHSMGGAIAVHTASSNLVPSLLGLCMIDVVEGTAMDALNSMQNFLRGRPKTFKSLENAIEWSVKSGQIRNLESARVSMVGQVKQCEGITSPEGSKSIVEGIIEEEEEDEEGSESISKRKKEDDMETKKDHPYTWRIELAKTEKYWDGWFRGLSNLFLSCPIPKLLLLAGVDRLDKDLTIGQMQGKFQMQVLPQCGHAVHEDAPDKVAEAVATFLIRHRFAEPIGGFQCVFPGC
PAFAH1B2 FP inh: blocks human PAF acetylhydrolase 1b catalytic subunit 2. P68402. recombinant PAFAH1B2, FP-rhodamine activity probe, fluorescence polarization. inhibition, % at 3.39 µM. 1.2% of 340,000 active. AID 492953;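 active means inhibition above the mean of all tested compounds plus 3 SD, cut at about 24% in these data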
PAFAH1B3 FP inh: blocks human PAF acetylhydrolase 1B catalytic subunit 3 | Q15102 | inhibition, % at 3.39 µM | recombinant PAFAH1B3, FP-rhodamine probe, fluorescence polarization | 0.28% of 340,000 active;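 active means inhibition above the screen-wide average of all tested compounds plus 3 SD, cut at about 25% in these data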
Target sequence (Q15102 whole entry, looked up): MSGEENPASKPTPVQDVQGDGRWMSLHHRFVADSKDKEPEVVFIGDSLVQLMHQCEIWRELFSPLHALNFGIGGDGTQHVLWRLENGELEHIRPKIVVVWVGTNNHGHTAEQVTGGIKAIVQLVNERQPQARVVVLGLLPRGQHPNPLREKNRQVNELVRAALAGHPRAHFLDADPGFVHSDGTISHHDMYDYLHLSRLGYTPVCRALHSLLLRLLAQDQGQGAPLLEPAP
Fam108B inh: Fam108B inhibition, counter-screen for RBBP9 inhibitors; 0.33% of 300,000 active; inhibition, % at 9.51 µM; AID 1947; recombinant Fam108B, FP-Rh probe fluorescence polarization;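 active means inhibition above the screen mean inhibition plus 3 SD, computed separately per campaign, cut at about 18% in these data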;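 further: inhibitors lower polarization as less probe binds the enzyme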
pPAFAH inh: inhibitors of human plasma PAF acetylhydrolase (pPAFAH); Q13093; inhibition, % at 3.39 µM; recombinant pPAFAH, FP-rhodamine probe fluorescence polarization; 1.5% of 330,000 active;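 active means inhibition above the mean inhibition across the screen plus 3 SD, cut at about 25% in these data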;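 further: inhibitors block binding of the rhodamine activity-based probe so polarization drops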
PAFAH2 FP inh: inhibitors of human PAFAH2 | recombinant PAFAH2, FP-rhodamine activity probe, fluorescence polarization | inhibition, % at 3.39 µM | 0.99% of 340,000 active | AID 492956;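 active means inhibition above the mean over all tested compounds plus 3 SD, cut at about 30% in these data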;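 further: inhibitors block probe labeling of enzyme so polarization drops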
PAFAH2 FP conf: PAFAH2 (human) inhibition, confirmed; shares compounds with PAFAH2 FP inh; recombinant PAFAH2, FP-rhodamine activity probe, fluorescence polarization; inhibition, % at 3.39 µM; 65% of 2,300 active; AID 493030;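 active means mean inhibition over three repeats above a set limit taken from the earlier primary screen, cut at about 30% in these data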;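 further: inhibitor blocks binding of rhodamine activity probe so polarization falls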
Numbers stand for hits; - = inactive; . = no result shown. Most compounds without a hit are left out; they make up all but 2.9% or so of the library.

SMILES | PME-1 inh | PAFAH1B2 FP inh | PAFAH1B3 FP inh | Fam108B inh | pPAFAH inh | PAFAH2 FP inh | PAFAH2 FP conf
COc1ccc(NC(=O)COC(=O)/C=C/c2ccc(OC)c(S(=O)(=O)N3CCOCC3)c2)cc1 | - | - | - | - | - | 62 | 58
O=C(COC(=O)c1cc2c(s1)CCCC2)Nc1ccc(Cl)cn1 | - | - | - | - | - | 30 | 33
O=C(COC(=O)C1=COCCO1)Nc1ccc([N+](=O)[O-])cc1C(F)(F)F | - | - | - | . | - | 32 | -
O=C(O)CCC(=O)Nc1ccc(C(=O)OCC(=O)c2ccc(Cl)cc2Cl)cc1 | - | - | - | - | - | 62 | 51
O=C(COC(=O)c1ccc(F)c(S(=O)(=O)N2CCOCC2)c1)NC1CCCCC1 | - | - | - | . | - | 71 | 60
O=C(NC1CC1)c1cccc(NC(=O)c2cc(S(=O)(=O)N3CCOCC3)ccc2Cl)c1 | . | - | - | . | . | - | .
CCOC(=O)COn1c(=O)c(=O)n(OC)c2ccccc21 | - | - | - | - | - | - | .
CCCCNC(=O)OCCNC(=O)Oc1cccc(C)c1 | - | - | - | - | - | - | .
CC(C)C(=O)Nc1nnc(SCC(=O)NCc2ccc3c(c2)OCO3)s1 | - | - | - | - | - | - | .
CSc1ccccc1NC(=O)COC(=O)/C=C/c1ccco1 | . | - | - | . | - | 63 | 44
Nc1cc(C(=O)OCC(=O)Nc2cccc(S(=O)(=O)N3CCOCC3)c2)ccc1Cl | . | - | - | . | - | 64.8 | 57.6
O=C(COC(=O)/C=C/c1ccco1)NCc1ccccc1Cl | - | - | - | - | - | 75 | 63
C=CCn1c(C)cc(C(=O)COC(=O)/C=C/c2ccc(OC)cc2)c1C | - | - | - | - | - | 62 | 57
N/C(CC(=O)Nc1ccc(F)c(Cl)c1)=N\OC(=O)c1cccs1 | - | - | - | - | - | 48 | 36
COC(=O)CNC(=O)COC(=O)/C=C/c1ccccc1[N+](=O)[O-] | - | - | - | - | - | - | .
O=C(NCc1nc2ccccc2[nH]1)C1=C[C@@H](c2csc3ccccc23)C[C@@H](OCCCCO)O1 | - | - | - | - | - | - | .
Cc1c(Cl)cnc(NC(=O)COC(=O)/C=C/c2ccco2)c1Cl | . | - | - | . | . | 34 | -
Cc1ccsc1C(=O)OCc1nnc(-c2ccccc2)o1 | . | - | - | . | - | 51 | -
COc1ccc(C(=O)COC(=O)/C=C/c2ccccc2[N+](=O)[O-])cc1 | . | - | - | . | - | - | .
Cc1c(C(=O)OCC(=O)NC2CCCCC2)oc2ccccc12 | - | - | - | . | - | 46.5 | 48.0
COc1cc(SC)ccc1C(=O)OCC(=O)NCC(C)C | - | - | - | - | - | 45 | -
COc1cc(NC(=O)[C@H](C)NC(=O)N2CCn3c2nc2ccccc23)cc(OC)c1 | - | - | - | - | - | - | .
CN(Cc1ccccc1)C(=O)COC(=O)COc1ccc(Cl)cc1 | . | - | - | . | - | - | .
COc1cc(OC)c(NC(=S)Nc2cccc(C(C)=O)c2)cc1Cl | - | - | - | - | - | - | .
CC(=O)c1ccc(NC(=O)COC(=O)CC2CC3CCC2C3)cc1 (stereo not given) | . | - | - | . | - | 34 | -
SMILES | PME-1 inh | PAFAH1B2 FP inh | PAFAH1B3 FP inh | Fam108B inh | pPAFAH inh | PAFAH2 FP inh | PAFAH2 FP conf
CC(C)CNC(=O)COC(=O)c1ccc(F)cc1Cl | - | - | - | - | - | 35 | -
O=c1c2c(nc3cc(-c4ccccc4)[nH]n13)CCS2 | - | - | - | - | - | 43 | -
O=C1c2nc3ccccn3c2C(=O)N1Cc1ccccc1 | - | - | - | - | - | 38.3 | -
COc1cc(S(=O)(=O)N2CCOCC2)ccc1NC(=O)COC(=O)/C=C/c1cc(OC)c(OC)c(OC)c1 | . | - | - | . | - | - | .
CC(C)CC(C(=O)Nc1cccc(O)c1)N1C(=O)c2ccccc2C1=O (stereo not given) | - | - | - | - | - | - | .
CC/C=C/C(=O)N1CC2(CC(c3cccc(NC(=O)CC(c4ccccc4)c4ccccc4)c3)=NO2)C[C@@H]1C(N)=O (stereo not given in full) | - | - | - | - | - | - | .
CC1(C(=O)OCC(=O)Nc2ccccc2)CC1(Cl)Cl (stereo not given) | - | - | - | - | - | 56 | 51
O=C(CCS(=O)(=O)c1ccc(Cl)cc1)NCCN1C(=O)S/C(=C\c2ccccc2F)C1=O | - | - | - | - | - | - | .
CSc1oc(-c2ccco2)nc1S(=O)(=O)c1ccc(Br)cc1 | - | - | - | - | - | - | .
O=C(OC1CCOC1=O)c1ccc(NS(=O)(=O)c2cccs2)cc1 (stereo not given) | - | - | - | - | - | - | .
Nc1ccc2c(c1)C(=NO)c1ccccc1-2 | . | - | - | . | . | - | .
Cc1noc(C)c1COc1ccc(C(=O)OCc2nnc(-c3ccc(Cl)cc3)o2)cc1 | - | - | - | - | - | 66 | 69
Cc1cc(-c2csc(N)n2)c(C)n1C | - | - | - | - | - | - | .
COc1ccccc1NS(=O)(=O)c1cc([N+](=O)[O-])ccc1N/N=C/c1c(C)[nH]c2ccccc12 | - | - | - | - | - | - | .
O=C(COC(=O)/C=C/c1cccc(Cl)c1)NCCc1ccc(Cl)cc1Cl | - | - | - | - | - | 42 | 44
Cc1ccsc1C(=O)NCc1ccc(Cl)cc1 | - | . | . | - | - | . | .
Cc1cc(NC(=O)c2cccc(S(=O)(=O)N3c4ccccc4CC3C)c2)no1 (stereo not given) | - | - | - | - | - | - | .
CCOc1ccc2c(c1)C(C)=CC(C)(C)N2S(=O)(=O)c1ccc(C)cc1 | . | - | - | . | . | - | .
O=C1CC(=O)C(n2cncn2)C(c2c(F)cccc2Cl)C1 (stereo not given) | - | - | - | - | - | - | .
CC(=O)c1c(C)[nH]c(C(=O)OCC(=O)Nc2ccc(Cl)cc2[N+](=O)[O-])c1C | - | - | - | - | - | 48 | 32
COc1ccc(S(=O)(=O)N2CCOCC2)cc1NC(=O)CN1CCCc2ccccc21 | . | - | - | . | - | 66.2 | 56.3
Cc1ccc(NC(=O)CN(C)C(=O)c2ccc(NS(=O)(=O)c3cccc([N+](=O)[O-])c3)cc2)cc1 | . | - | - | . | - | - | .
O=C(COC(=O)c1cc(S(=O)(=O)N2CCCC2)ccc1O)Nc1ccc(F)cc1F | . | - | - | . | - | 42 | -
O=C(CCC1CCCC1)NNC(=O)COc1ccc(Br)cc1 | . | - | - | . | - | 35 | -
COc1ccc(Br)c(C(=O)OCC(=O)NC2CCCCCC2)c1 | - | - | - | . | - | 77.4 | 60.0
Cc1ccc(S(=O)(=O)NCCc2ccc(S(N)(=O)=O)cc2)cc1 | - | - | - | - | - | - | .
Cc1cccc(C(=O)O/N=C(\N)Cc2ccc([N+](=O)[O-])cc2)c1 | - | - | - | - | - | 37 | -
Brc1ccc(-c2nnc3ccc(N4CCN(c5ccccc5)CC4)nn23)cc1 | - | - | - | - | - | - | .
